Bioassay records from PubChem.
MEX-5 binding: MEX-5 zinc finger RNA-binding disruptors – biochemical, C. elegans, fluorescence polarization, MLPCN library, primary screen; Zinc finger protein mex-5 (Caenorhabditis elegans), Q9XUB2; MEX-5/FITC-TCR2 RNA binding; active compounds read low; activity score (negative = inhibition of binding), % at 10 µM; actives 0.38% (n = 300,000); AID 1832, 2009;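 active means inhibition past about -25% in most replicates, and total fluorescence under double the plate's negative control median, limit read from the data; inconclusive means replicates evenly split on the limit, or fluorescence at least double controls; inactive means too little inhibition in most replicates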
BCLXL inh: inhibitors of human Bcl-xL, primary screen, biochemical, fluorescence polarization, HTS; GST-Bcl-xL / FITC-Bim BH3 peptide fluorescence polarization; inhibition, % at 10.9 µM; actives 0.7% (n = 320,000); AID 2129, 2009;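 active means inhibition above the mean of all tested compounds plus 3 SD, cutoff set per campaign, cut at about 30% in these data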;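 further: inhibitors lower millipolarization by displacing the labeled peptide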
Target sequence (Q07817 whole entry, looked up): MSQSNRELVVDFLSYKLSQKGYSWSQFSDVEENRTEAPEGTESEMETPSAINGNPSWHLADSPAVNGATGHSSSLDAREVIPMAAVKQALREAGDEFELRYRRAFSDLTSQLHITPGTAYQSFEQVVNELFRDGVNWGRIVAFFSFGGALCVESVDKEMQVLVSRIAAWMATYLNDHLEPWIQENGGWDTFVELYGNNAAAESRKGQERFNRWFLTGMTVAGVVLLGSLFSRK
eLon inh: inhibitors of E. coli Lon protease, primary screen, biochemical, fluorescence polarization | P0A9M0 | purified E. coli Lon protease | actives 0.42% (n = 360,000) | inhibition, % at 7.94 µM; in the data active means inhibition above about 13%, passing the limit was not always enough
EBV gp42 inh: Epstein-Barr virus gp42 inhibitors, primary screen, biochemical, uHTS, fluorescence polarization | Fluorescence polarization binding assay, mP read-out | inhibition, % (tested at 21.74 µM) | actives 0.42% (n = 220,000); in the data active means inhibition above about 50%
Target sequence (Q1HVG2 whole entry, looked up): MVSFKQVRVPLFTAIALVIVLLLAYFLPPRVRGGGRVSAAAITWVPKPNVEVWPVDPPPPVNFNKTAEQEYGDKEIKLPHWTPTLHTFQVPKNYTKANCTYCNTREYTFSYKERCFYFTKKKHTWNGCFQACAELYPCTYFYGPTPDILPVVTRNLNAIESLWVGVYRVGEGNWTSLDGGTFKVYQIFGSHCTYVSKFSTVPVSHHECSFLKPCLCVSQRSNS
GLD-1 RNA inh: GLD-1/TGE RNA complex disruptors, primary screen, biochemical, fluorescence polarization. Female germline-specific tumor suppressor gld-1 (Caenorhabditis elegans), Q17339. purified GLD-1 + fluorescein TGE RNA. inhibition, % at 5.96 µM. actives 0.44% (n = 320,000). AID 2280, 2010;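 active means percent inhibition above a per-plate cutoff, the plate mean of test compounds plus 3 SD, cut at about 30% in these data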
E coli Lon conf: E. coli Lon protease inhibitor retest, confirmation, biochemical, fluorescence polarization | shares compounds with eLon inh | actives 31% (n = 1,400) | inhibition, % at 7.94 µM | AID 602230, 2012 | purified E. coli Lon; in the data active means inhibition above about 16%
Large screens that a line does not name were inactive (follow-up assays come after a bar, where shown). Compounds with a hit are over-represented: about 1.3% of the library has one in this group of screens.

CCC(C)C(NC(N)=O)C(=O)Nc1ccc(C(=O)OC)cc1 (configuration not stated)	none
CCCNC(=O)c1ccc2c(=O)c(O)c(-c3ccc(C)cc3)[nH]c2c1	eLon inh 160 | E coli Lon conf 141
O=C(CN(Cc1ccco1)S(=O)(=O)c1cccs1)Nc1ccccc1C(F)(F)F	eLon inh 17 | E coli Lon conf inactive
O=C1CCCC/C1=C\Nc1ccc(C(=O)O)c(O)c1	eLon inh 44 | E coli Lon conf inactive
O=C(OCc1ccc(F)cc1)c1ccc2c(c1)-c1ccccc1C2=O	none
COc1cc(S(=O)(=O)NC2CCCC2)ccc1-n1cnnn1	eLon inh 22.1 (no result: EBV gp42 inh) | E coli Lon conf inactive
Cc1ccc(-c2nnc(SCC(=O)Nc3cccc(C(=O)N4CCOCC4)c3)n2C)cc1	none
Oc1ccc2nnc3c(Br)cnn3c2c1	MEX-5 binding inconclusive, BCLXL inh 175, eLon inh 134, GLD-1 RNA inh 144 (no result: EBV gp42 inh) | E coli Lon conf 144
COc1ccc(C2(c3ccc(OC(C)=O)cc3OC(C)=O)CC(c3ccccc3)NC(=S)N2)cc1 (configuration not stated)	eLon inh 21 | E coli Lon conf inactive
Cc1ccccc1N=Cc1cccc(O)c1O	BCLXL inh 36, eLon inh 15 | E coli Lon conf 30
O=C(NCc1ccccc1CN1CCCC1)c1ccc(S(=O)(=O)Nc2ccccc2)cc1	none (no result: MEX-5 binding, BCLXL inh, EBV gp42 inh, GLD-1 RNA inh)
Cc1c([N+](=O)[O-])nnn1-c1cc(Cl)cc(Cl)c1	eLon inh 28 | E coli Lon conf inactive
O=S(=O)(c1cccs1)N1CN(Cc2cccs2)c2nc3ccccc3nc21	eLon inh 17.8 | E coli Lon conf inactive
CC(=O)Nc1cc(Cl)ccc1OS(=O)(=O)c1ccc(C)cc1	eLon inh 45 | E coli Lon conf inactive
O=C(COC(=O)c1ccc([N+](=O)[O-])s1)Nc1ccc(Cl)cn1	none
C[C@H](CO)N1C[C@H](C)[C@@H](CN(C)C(=O)Nc2ccccc2)Oc2ccc(NC(=O)CCC(F)(F)F)cc2C1=O	none (no result: MEX-5 binding, BCLXL inh, EBV gp42 inh)
CCCCCCC1/C(=N\NC(=O)c2ccccc2)CCC1C(=O)OC (configuration not stated)	none (no result: EBV gp42 inh)
CSc1ccccc1NC(=O)c1cccc(S(=O)(=O)N2CCN(C)CC2)c1	none (no result: EBV gp42 inh)
O=C(c1cc2ccccc2o1)N1CCN(S(=O)(=O)c2ccccc2)CC1	eLon inh 18.6 (no result: MEX-5 binding, BCLXL inh, EBV gp42 inh, GLD-1 RNA inh) | E coli Lon conf inactive
O=C(Nc1nc2n(n1)C(c1ccccc1)C=C(c1ccccc1)N2)c1ccco1 (configuration not stated)	none
O=C(CCc1nc2ccccc2[nH]1)Nc1ccccc1F	eLon inh 14 | E coli Lon conf inactive
O=C(COC(=O)C1CC(O)CN1S(=O)(=O)c1ccc(Cl)cc1)c1cccc(Cl)c1 (configuration not stated)	eLon inh 72 | E coli Lon conf inactive
CC(=O)Nc1ccc(NC(=O)[C@H](C)NC(=O)c2ccco2)cc1	eLon inh 52.8 (no result: EBV gp42 inh) | E coli Lon conf inactive
Cc1noc(C)c1C(=O)NCc1ccccc1F	none
CC(=O)N/N=C/c1cc(C(C)C)cc(/C=N/NC(C)=O)c1O	BCLXL inh 93, eLon inh 69, EBV gp42 inh 71, GLD-1 RNA inh 143 | E coli Lon conf 100
CC(=O)N1CCc2c(sc(NC(=O)C3CCCN3S(=O)(=O)c3cccs3)c2C(N)=O)C1 (configuration not stated)	MEX-5 binding -35.4, BCLXL inh 67.1, eLon inh 40.5, GLD-1 RNA inh 115.5 (no result: EBV gp42 inh) | E coli Lon conf inactive
CCOC(=O)/C(=C(/C)N)C1CC(=O)NC1=O (configuration not stated)	none (no result: MEX-5 binding, BCLXL inh, EBV gp42 inh, GLD-1 RNA inh)
COc1cccc(/C=N/NC(=O)c2ccc(=O)n(C)c2)c1OC	eLon inh 22 | E coli Lon conf inactive
CCn1c(C)nnc1SCC(=O)Nc1ccc(N2CCOCC2)cc1	none (no result: EBV gp42 inh)
Cc1cc(C)n2nc(C(=O)OCC(=O)N(C)C3CCS(=O)(=O)C3)nc2n1 (configuration not stated)	none (no result: MEX-5 binding, EBV gp42 inh)
O=C1c2ccccc2C(=O)N1SC1CCCCC1	eLon inh 19 | E coli Lon conf inactive
